Experimental findings from ChEMBL document CHEMBL1961873, “Compounds: GSK PKIS; Assays: Nanosyn kinase panel” (2012) are described below.

The structures appear in SMILES notation.

Assay [1] concerns the target Tyrosine-protein kinase SYK (Homo sapiens) (UniProt P43405). The note with it: at 1 µM.
Assay [2] deals with T1, Tyrosine-protein kinase Tec (Homo sapiens) (UniProt P42680).
T1 sequence (whole entry): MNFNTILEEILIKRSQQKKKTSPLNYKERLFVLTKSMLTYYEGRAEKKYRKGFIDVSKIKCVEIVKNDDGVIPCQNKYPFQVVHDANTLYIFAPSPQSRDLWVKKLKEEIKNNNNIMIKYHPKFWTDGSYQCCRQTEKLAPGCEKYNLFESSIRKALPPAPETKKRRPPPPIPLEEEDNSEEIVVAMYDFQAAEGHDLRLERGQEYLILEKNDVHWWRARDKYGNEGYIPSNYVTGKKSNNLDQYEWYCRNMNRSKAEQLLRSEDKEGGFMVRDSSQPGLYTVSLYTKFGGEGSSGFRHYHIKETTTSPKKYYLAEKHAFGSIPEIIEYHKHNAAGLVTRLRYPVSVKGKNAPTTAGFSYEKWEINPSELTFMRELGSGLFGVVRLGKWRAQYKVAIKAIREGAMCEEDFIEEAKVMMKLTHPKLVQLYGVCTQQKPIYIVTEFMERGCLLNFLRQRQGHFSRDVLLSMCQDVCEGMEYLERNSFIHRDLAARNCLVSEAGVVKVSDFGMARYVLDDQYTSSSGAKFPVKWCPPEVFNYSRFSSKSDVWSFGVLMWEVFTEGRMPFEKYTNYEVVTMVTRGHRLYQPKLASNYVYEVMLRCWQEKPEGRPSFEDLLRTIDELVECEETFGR
The note with it: at 0.1 µM.

Assay [3] addresses T1, Tyrosine-protein kinase Tec (Homo sapiens). The note with it: at 1 µM.
Assay [4] addresses Angiopoietin-1 receptor (Homo sapiens) (UniProt Q02763). The note with it: at 0.1 µM.
Assay [5] shares this target. The note with it: at 1 µM.
Assay [6] addresses T2, Non-receptor tyrosine-protein kinase TNK1 (Homo sapiens) (UniProt Q13470).
T2 sequence (whole entry): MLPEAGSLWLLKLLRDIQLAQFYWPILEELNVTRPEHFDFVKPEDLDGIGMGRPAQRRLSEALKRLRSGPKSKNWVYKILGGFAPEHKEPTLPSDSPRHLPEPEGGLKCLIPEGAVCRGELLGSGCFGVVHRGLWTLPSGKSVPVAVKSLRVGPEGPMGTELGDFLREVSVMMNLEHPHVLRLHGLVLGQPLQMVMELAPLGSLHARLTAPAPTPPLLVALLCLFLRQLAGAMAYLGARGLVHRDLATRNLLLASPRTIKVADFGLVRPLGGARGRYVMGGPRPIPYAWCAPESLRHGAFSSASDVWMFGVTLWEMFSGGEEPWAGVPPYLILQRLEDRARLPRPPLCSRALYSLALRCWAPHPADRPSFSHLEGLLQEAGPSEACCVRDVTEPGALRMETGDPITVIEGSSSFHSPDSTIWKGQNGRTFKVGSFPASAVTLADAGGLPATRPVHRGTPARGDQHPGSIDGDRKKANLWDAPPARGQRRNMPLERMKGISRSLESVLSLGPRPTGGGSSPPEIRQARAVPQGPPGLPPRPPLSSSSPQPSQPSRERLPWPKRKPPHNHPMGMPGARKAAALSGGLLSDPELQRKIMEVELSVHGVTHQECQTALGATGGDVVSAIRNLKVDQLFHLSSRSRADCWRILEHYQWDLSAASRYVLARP
The note with it: at 0.1 µM.

In assay [7] the target is T2, Non-receptor tyrosine-protein kinase TNK1 (Homo sapiens). The note with it: at 1 µM.
Assay [8] has as its target Activated CDC42 kinase 1 (Homo sapiens) (UniProt Q07912). The note with it: at 0.1 µM.
The target is the same in assay [9]. The note with it: at 1 µM.
The target in assay [10] is High affinity nerve growth factor receptor (Homo sapiens) (UniProt P04629). The note with it: at 0.1 µM.
The target is the same in assay [11]. The note with it: at 1 µM.
In assay [12] the target is BDNF/NT-3 growth factors receptor (Homo sapiens) (UniProt Q16620). The note with it: at 0.1 µM.
For assay [13] the target is unchanged. The note with it: at 1 µM.
For assay [14], the target named is NT-3 growth factor receptor (Homo sapiens) (UniProt Q16288). The note with it: at 0.1 µM.
Assay [15] shares this target. The note with it: at 1 µM.
In assay [16] the target is T3, Tyrosine-protein kinase TXK (Homo sapiens) (UniProt P42681).
T3 sequence (whole entry): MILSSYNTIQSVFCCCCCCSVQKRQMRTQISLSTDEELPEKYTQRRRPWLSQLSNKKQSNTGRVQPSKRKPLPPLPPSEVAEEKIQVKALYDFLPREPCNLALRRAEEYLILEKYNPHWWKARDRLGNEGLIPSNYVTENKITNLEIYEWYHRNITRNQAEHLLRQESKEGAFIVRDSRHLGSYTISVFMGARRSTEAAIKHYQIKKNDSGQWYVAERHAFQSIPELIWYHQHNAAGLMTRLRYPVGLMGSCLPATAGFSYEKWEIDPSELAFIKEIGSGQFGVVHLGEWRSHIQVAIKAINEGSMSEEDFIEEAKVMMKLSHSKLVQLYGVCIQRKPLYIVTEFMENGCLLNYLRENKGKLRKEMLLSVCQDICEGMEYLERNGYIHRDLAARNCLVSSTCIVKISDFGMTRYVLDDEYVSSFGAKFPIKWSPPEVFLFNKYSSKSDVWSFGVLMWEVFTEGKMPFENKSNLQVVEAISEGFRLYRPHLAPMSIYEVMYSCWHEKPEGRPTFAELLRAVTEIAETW
The note with it: at 0.1 µM.

The target of assay [17] is T3, Tyrosine-protein kinase TXK (Homo sapiens). The note with it: at 1 µM.
The target in assay [18] is Non-receptor tyrosine-protein kinase TYK2 (Homo sapiens) (UniProt P29597). The note with it: at 0.1 µM.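 Also: each value is a mean of the inhibition readings.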
In assay [19] the target is T4, Dual specificity protein kinase TTK (Homo sapiens) (UniProt P33981).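 Also: reported figures are mean TTK inhibition at 1 µM.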
T4 sequence (whole entry): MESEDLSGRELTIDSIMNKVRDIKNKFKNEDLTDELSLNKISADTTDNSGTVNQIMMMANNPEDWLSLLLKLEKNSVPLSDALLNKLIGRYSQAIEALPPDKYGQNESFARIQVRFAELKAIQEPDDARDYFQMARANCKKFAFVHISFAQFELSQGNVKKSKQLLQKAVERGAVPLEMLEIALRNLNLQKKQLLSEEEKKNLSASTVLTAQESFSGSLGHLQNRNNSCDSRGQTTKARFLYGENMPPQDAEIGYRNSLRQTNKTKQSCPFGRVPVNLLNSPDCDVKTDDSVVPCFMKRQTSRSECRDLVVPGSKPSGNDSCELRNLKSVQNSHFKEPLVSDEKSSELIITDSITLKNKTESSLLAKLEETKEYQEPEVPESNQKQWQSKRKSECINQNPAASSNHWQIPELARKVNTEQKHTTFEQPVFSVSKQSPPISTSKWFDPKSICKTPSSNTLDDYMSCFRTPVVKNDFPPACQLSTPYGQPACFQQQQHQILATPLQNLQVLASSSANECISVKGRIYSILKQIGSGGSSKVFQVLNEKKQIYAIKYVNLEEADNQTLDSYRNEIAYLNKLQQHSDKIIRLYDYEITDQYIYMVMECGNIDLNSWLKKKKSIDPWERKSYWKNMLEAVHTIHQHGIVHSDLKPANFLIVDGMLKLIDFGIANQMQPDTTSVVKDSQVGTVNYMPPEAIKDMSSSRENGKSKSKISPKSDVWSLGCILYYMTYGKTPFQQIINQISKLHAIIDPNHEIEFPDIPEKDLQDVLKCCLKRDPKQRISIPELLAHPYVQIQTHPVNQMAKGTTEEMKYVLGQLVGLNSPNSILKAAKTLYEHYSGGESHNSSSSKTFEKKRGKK
The note with it: at 1 µM.

For assay [20], the target named is T5, Aurora kinase A (Homo sapiens) (UniProt O14965).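 Also: each reported value is a mean percent inhibition of Aurora-A.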
T5 sequence (whole entry): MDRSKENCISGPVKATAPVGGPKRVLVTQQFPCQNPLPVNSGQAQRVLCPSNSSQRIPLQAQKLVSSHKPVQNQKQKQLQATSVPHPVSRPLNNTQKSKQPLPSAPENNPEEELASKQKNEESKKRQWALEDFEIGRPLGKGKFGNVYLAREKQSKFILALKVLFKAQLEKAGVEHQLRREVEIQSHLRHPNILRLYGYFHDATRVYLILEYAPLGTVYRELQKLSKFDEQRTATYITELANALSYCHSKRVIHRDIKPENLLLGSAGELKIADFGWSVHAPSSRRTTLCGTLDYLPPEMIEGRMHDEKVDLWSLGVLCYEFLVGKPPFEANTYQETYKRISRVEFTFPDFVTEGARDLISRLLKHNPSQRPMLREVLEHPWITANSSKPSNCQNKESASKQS
The note with it: at 0.1 µM.

A word on the inhibition: it is the change of the read-out against control, counted positive when it falls.

Chain of High affinity nerve growth factor receptor (Homo sapiens) (P04629 33-796 limits assumed): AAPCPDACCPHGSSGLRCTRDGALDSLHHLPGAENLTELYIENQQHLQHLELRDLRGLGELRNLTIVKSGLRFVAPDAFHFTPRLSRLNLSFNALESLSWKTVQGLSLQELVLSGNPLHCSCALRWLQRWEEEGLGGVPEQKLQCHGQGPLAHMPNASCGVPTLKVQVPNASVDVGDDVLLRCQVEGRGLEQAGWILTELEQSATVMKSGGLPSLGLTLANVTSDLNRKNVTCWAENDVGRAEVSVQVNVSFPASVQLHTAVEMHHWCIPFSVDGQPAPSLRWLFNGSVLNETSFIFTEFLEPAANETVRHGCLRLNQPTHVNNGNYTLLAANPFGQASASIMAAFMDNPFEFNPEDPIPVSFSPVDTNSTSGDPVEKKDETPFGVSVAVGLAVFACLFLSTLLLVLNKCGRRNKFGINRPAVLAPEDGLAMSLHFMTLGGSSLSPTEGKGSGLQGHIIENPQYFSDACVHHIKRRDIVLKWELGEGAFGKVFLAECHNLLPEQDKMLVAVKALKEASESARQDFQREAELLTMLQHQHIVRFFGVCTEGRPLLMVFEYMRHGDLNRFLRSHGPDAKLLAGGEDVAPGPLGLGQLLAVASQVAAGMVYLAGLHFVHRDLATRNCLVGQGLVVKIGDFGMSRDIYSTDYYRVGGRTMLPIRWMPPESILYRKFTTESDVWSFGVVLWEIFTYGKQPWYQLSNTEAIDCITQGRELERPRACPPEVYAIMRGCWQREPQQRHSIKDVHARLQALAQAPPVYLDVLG
Chain of Non-receptor tyrosine-protein kinase TYK2 (Homo sapiens) (P29597 whole entry): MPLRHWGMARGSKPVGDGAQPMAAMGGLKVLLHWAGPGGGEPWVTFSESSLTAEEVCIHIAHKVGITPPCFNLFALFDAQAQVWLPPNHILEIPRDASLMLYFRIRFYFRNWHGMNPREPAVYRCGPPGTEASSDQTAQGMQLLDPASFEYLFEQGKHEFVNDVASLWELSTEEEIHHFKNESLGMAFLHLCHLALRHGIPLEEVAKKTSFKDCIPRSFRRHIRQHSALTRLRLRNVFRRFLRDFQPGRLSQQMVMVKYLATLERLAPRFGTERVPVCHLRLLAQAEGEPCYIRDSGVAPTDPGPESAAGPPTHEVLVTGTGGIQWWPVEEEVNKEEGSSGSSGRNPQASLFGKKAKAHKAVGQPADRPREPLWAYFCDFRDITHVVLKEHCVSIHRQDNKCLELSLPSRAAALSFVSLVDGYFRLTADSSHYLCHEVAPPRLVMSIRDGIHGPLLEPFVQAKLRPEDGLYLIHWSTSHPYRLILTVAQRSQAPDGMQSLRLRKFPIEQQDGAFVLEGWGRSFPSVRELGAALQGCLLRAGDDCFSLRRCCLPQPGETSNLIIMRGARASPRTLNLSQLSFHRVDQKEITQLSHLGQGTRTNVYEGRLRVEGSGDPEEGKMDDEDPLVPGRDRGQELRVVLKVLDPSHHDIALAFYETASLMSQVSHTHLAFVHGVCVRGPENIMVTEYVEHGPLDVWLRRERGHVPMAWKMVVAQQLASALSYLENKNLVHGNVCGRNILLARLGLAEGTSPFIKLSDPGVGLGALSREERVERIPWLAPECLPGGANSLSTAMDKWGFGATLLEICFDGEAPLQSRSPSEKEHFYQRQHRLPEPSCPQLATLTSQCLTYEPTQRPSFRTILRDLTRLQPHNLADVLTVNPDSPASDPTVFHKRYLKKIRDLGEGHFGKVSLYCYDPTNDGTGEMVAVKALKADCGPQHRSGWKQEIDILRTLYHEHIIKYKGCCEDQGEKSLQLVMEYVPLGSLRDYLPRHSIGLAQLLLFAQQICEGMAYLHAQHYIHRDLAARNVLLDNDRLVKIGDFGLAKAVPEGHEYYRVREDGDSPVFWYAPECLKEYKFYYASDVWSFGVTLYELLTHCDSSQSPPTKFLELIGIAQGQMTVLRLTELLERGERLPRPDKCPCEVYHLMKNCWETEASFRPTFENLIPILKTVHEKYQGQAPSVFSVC
Chain of Angiopoietin-1 receptor (Homo sapiens) (Q02763 whole entry): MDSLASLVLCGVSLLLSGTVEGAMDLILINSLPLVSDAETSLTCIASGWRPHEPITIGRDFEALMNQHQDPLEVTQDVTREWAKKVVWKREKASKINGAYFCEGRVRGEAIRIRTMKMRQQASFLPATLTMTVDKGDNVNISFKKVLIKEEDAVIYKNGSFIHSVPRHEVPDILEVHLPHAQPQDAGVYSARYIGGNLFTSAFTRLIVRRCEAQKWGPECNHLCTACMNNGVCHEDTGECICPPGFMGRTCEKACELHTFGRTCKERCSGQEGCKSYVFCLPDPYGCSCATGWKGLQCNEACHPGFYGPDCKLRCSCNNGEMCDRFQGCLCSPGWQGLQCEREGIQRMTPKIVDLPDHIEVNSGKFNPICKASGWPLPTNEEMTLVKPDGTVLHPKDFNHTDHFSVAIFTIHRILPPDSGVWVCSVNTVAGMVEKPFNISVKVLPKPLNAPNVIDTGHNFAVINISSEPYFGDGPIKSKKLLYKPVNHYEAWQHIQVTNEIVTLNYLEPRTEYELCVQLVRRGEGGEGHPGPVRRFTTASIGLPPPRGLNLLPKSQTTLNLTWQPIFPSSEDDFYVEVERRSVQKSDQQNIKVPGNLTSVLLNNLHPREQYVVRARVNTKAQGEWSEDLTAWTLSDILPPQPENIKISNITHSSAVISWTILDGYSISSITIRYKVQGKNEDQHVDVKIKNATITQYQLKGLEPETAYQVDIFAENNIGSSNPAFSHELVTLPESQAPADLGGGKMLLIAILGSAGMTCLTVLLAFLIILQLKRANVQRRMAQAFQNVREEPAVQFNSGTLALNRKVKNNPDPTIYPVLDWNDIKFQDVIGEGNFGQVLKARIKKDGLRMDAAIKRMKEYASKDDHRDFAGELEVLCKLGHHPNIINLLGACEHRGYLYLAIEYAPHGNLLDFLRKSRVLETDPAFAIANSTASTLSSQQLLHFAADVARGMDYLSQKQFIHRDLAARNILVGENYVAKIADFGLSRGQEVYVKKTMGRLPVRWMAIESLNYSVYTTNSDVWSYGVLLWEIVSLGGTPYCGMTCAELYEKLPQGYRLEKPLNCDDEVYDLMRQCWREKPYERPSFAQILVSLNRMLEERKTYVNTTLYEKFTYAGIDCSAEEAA
Chain of NT-3 growth factor receptor (Homo sapiens) (Q16288 32-839 limits assumed): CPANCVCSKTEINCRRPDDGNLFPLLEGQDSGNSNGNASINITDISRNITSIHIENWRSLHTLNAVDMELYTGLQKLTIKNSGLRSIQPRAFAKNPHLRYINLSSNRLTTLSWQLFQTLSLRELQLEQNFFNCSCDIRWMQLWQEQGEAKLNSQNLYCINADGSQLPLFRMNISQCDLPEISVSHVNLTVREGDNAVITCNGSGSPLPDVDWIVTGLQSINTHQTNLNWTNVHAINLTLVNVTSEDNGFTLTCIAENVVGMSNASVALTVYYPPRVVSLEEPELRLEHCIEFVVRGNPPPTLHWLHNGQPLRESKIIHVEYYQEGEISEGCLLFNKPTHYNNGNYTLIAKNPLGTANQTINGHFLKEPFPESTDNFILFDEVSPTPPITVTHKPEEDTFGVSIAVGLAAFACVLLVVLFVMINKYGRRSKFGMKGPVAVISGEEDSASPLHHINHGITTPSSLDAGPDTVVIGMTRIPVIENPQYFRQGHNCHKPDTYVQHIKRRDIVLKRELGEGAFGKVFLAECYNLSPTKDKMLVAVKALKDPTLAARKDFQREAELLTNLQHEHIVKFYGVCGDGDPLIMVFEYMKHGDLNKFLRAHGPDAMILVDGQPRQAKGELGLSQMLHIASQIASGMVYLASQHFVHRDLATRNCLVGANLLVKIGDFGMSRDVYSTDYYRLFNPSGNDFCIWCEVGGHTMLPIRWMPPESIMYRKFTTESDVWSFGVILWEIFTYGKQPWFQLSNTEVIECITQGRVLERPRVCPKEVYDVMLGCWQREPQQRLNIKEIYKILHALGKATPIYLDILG
Chain of BDNF/NT-3 growth factors receptor (Homo sapiens) (Q16620 32-822 limits assumed): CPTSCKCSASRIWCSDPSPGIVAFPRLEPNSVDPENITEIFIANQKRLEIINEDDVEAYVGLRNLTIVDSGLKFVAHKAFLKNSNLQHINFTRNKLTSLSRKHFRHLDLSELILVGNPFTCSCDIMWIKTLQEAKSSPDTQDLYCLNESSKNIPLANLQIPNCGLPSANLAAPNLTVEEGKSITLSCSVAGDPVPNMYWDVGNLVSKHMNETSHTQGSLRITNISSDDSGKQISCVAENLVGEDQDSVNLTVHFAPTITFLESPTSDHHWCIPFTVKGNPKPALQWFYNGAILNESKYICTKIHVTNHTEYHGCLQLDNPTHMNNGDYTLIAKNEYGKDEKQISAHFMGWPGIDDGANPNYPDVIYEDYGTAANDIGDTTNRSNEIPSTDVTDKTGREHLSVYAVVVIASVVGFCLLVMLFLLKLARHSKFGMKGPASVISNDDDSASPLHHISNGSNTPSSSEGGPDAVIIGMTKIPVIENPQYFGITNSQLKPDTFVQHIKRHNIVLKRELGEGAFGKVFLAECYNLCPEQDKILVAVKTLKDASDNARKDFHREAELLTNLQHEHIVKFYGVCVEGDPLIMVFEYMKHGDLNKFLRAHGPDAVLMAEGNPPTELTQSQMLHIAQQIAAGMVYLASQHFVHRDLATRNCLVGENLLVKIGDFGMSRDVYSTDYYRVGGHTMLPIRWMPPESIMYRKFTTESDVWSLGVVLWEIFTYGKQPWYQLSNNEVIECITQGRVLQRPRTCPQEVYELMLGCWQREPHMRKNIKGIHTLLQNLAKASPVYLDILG

On to `CCn1c(-c2nonc2N)nc2c(C#CCN)ncc(OCCCN)c21`, for which the inhibition in [1] is -0.1%; in assay [2], -2.6%; in [3] it was -1.5%; in [4] it was 0.84%; in assay [5] it was -0.39%; in assay [6], 2.24%. In addition, the inhibition in assay [7] is 10.6%; in assay [8] it was -0.12%; in assay [9] it was 0.81%; in assay [10], -3.88%; in [11], -4.23%; in assay [12], -0.67%. Further, the inhibition in assay [13] was -1.3%; in [14] it was 0.15%; in assay [15], 2.14%; in [16] it was -1.46%; in assay [17], -3.71%; in [18], 5.99%. The figures for the inhibition in [19] and in [20] were -3.71% and -1.21%, respectively.

`CCn1c(-c2nonc2N)nc2c(C#CC(C)(C)O)ncc(OC[C@@H]3CCCN3)c21`: the inhibition in assay [1] was -4.11%; in assay [2] it was 0.03%; in assay [3], 1.67%; in assay [4], -0.35%; in assay [5], 4.39%; in assay [6], 2.04%. Further, the inhibition is 1.67% in [7]; -0.73% in assay [8]; -0.46% in [9]; -2.99% in [10]; -3.52% in [11]; -0.66% in assay [12]. Further, the inhibition in [13] is 0.79%; in assay [14] it was 1.15%; in assay [15], -0.37%; in assay [16], -0.98%; in assay [17], 1.67%; in assay [18] it was -0.97%. Besides, the inhibition in [19] worked out at 4.1%; in [20], 3.07%.

In the case of `COc1cc(C=NNc2ncnc3c2cnn3Cc2ccccc2)ccc1O`, the inhibition in assay [1] is -4.26%; in assay [2], -0.99%; in assay [3] it was 16.4%; in assay [4], 3.65%; in [5] it was 31.7%; in assay [7], -2.22%. Further, the inhibition was -1.7% in [8]; 0.03% in assay [9]; -2.9% in [10]; 2.96% in assay [11]; 0.74% in [12]; 23.4% in [13]. Also, the inhibition stood at 0.17% in [14]; 14% in assay [15]; 1.55% in assay [16]; 19.6% in assay [17]; 3.47% in assay [18]; 3.09% in [19]. The inhibition in [20] was determined as 2.88%.

As to `NC(=O)c1sc(-n2cnc3cc(C(F)(F)F)ccc32)cc1OCc1ccccc1Br`, the inhibition is 1.46% in [1]; 1.68% in assay [2]; 3.28% in [3]; 2.07% in [4]; 3.72% in assay [5]; 1.72% in assay [6]. Besides, the inhibition in assay [7] was 5.51%; in assay [8] it was 0.49%; in [9], 1.45%; in [10], -0.62%; in [11], -0.05%; in assay [12], 3%. Further, the inhibition in assay [13] was 1.49%; in [14], 1.41%; in assay [15], 2.25%; in [16], 1.4%; in assay [17], 3.45%; in assay [18], 0.53%. For the same compound, the inhibition in assay [19] turned out to be 3.54%; in assay [20], 1.18%.
